Assay results published in PubChem BioAssay (Tox21).
A number with no mark means an inactive call. Results filed as inconclusive are left out. Where a call stands in place of a potency, no number is given. The source made the active and inactive calls. The call rests on the fitted dose curve; in most records, active means well fitted curve in the direction sought with a large enough effect in the repeat runs; inconclusive means weak or mixed curves; inactive means no such curve, though single readings can be large; an effect the other way counts as inactive or inconclusive.

Columns and labels:
[1] = qHTS RealTime-Glo MT Cell Viability Assay in HepG2 cells - 24 hour (AID 1224867); further: nearly all actives have a fitted effect of over 50% in size
In short: (§1)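 Real-time, nonlytic viability: 600 HepG2 cells/well mixed with NanoLuc enzyme plus prosubstrate; 5 h settle, compound (DMSO) added by pintool; luminescence monitored over 40 h at 37 C.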

[2] = qHTS RealTime-Glo MT Cell Viability Assay in HEK293 cells - 32 hour (AID 1224868); further: top concentration of the series differs between compounds; nearly all actives have a fitted effect of over 50% in size
In short: (§2)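 Cells + reagent dispensed (600 cells/well, HEK293) → 5 h at 37 C/5% CO2 → 23 nL compound in DMSO pinned → 40 h at 37 C → luminescence read at 0, 8, 16, 24, 32, 40 h.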

[3] = A CellTox Green Cytotoxicity Assay to monitor cytotoxicity in HEK293 cells - 0 hour (AID 1224869); further: nearly all actives have a fitted effect of over 50% in size
In short: (§3)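 Read-out: fluorescence of a cell-impermeant cyanine dye staining DNA of dead cells, proportional to cytotoxicity. HEK293, 600 cells/well with reagent, compound (23 nL DMSO) added after 5 h; reads at 0, 8, 16, 24, 32, 40 h.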

[4] = A CellTox Green Cytotoxicity Assay to monitor cytotoxicity in HEK293 cells - 40 hour (AID 1224871); further: nearly all actives have a fitted effect of over 45% in size
In short: as §3

[5] = qHTS RealTime-Glo MT Cell Viability Assay in HepG2 cells - 8 hour (AID 1224873); further: nearly all actives have a fitted effect of over 55% in size
In short: (§4)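 HepG2 cells (600/well) mixed with RealTime-Glo MT reagent, settled 5 h at 37 C/5% CO2 before compound addition. Nonlytic NanoLuc luminescence from viable-cell prosubstrate reduction read repeatedly during 40 h treatment at 37 C.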

[6] = qHTS RealTime-Glo MT Cell Viability Assay in HEK293 cells - 40 hour (AID 1224874); conditions: RealTime-Glo luminescence; max response: hits give low values; further: nearly all actives have a fitted effect of over 50% in size
In short: (§5)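 Luminescence readout at each listed time point; HEK293, 600 cells/well, RealTime-Glo MT reagent added with cells; compounds pinned (23 nL in DMSO) after 5 h at 37 C; continuous culture at 37 C.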

[7] = A CellTox Green Cytotoxicity Assay to monitor cytotoxicity in HEK293 cells - 24 hour (AID 1224875); further: series mostly up to about 77 µM; nearly all actives have a fitted effect of over 45% in size
In short: as §3

[8] = A CellTox Green Cytotoxicity Assay to monitor cytotoxicity in HepG2 cells - 16 hour (AID 1224876); further: nearly all actives have a fitted effect of over 45% in size
In short: (§6)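 HepG2, 600 cells/well premixed w/ CellTox Green; 5 h settle, 37 C/5% CO2; pintool cpd add (DMSO); 37 C, 40 h; fluorescence read at 0, 8, 16, 24, 32, 40 h.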

[9] = qHTS RealTime-Glo MT Cell Viability Assay in HepG2 cells - 32 hour (AID 1224877); further: nearly all actives have a fitted effect of over 55% in size
In short: as §1

[10] = A CellTox Green Cytotoxicity Assay to monitor cytotoxicity in HepG2 cells - 24 hour (AID 1224878); further: nearly all actives have a fitted effect of over 45% in size
In short: as §6

[11] = A CellTox Green Cytotoxicity Assay to monitor cytotoxicity in HepG2 cells - 40 hour (AID 1224879); further: nearly all actives have a fitted effect of over 40% in size
In short: as §6

[12] = qHTS RealTime-Glo MT Cell Viability Assay in HEK293 cells - 0 hour (AID 1224880)
In short: as §5

[13] = A CellTox Green Cytotoxicity Assay to monitor cytotoxicity in HEK293 cells - 32 hour (AID 1224881); further: nearly all actives have a fitted effect of over 40% in size
In short: as §3

[14] = A CellTox Green Cytotoxicity Assay to monitor cytotoxicity in HepG2 cells - 0 hour (AID 1224882); further: nearly all actives have a fitted effect of over 35% in size
In short: as §6

[15] = A CellTox Green Cytotoxicity Assay to monitor cytotoxicity in HepG2 cells - 32 hour (AID 1224883); further: nearly all actives have a fitted effect of over 50% in size
In short: as §6

[16] = A CellTox Green Cytotoxicity Assay to monitor cytotoxicity in HEK293 cells - 8 hour (AID 1224884); further: nearly all actives have a fitted effect of over 35% in size
In short: as §3

[17] = qHTS RealTime-Glo MT Cell Viability Assay in HepG2 cells - 16 hour (AID 1224885); further: nearly all actives have a fitted effect of over 50% in size
In short: as §1

[18] = qHTS RealTime-Glo MT Cell Viability Assay in HEK293 cells - 24 hour (AID 1224886); further: nearly all actives have a fitted effect of over 50% in size; further: potency means the concentration at half of the fitted maximal effect; on activity change, negative = cytotoxicity: top concentration of the series differs between compounds
In short: as §2

[19] = qHTS RealTime-Glo MT Cell Viability Assay in HepG2 cells - 40 hour (AID 1224870); further: nearly all actives have a fitted effect of over 50% in size
In short: as §4

[20] = qHTS RealTime-Glo MT Cell Viability Assay in HEK293 cells - 16 hour (AID 1224872)
In short: as §2

With `CC(=O)/C=C/c1ccco1` the outcome [1] was “inactive”, the Potency [2] was “inactive” and the Potency [3] was “inactive”. For the same compound, the Potency [4] was “inactive”, the outcome [5] was “inactive” and the max response [6] was 7.79%. The Potency [7] was “inactive”, the Potency [8] was “inactive” and the outcome [9] was “inactive”. For the same compound, the Potency [10] was “inactive”, the Potency [11] was “inactive” and the outcome [12] was “inactive”. The Potency [13] was “inactive”, the Potency [14] was “inactive” and the Potency [15] was “inactive”. For the same compound, the Potency [16] was “inactive”, the outcome [17] was “inactive” and the Potency [18] was “inactive”.
For `CN(C1CCCCC1)S(=O)(=O)c1ccccc1N`, the outcome [1] was “inactive”, the Potency [3] was “inactive” and the outcome [19] was “inactive”. The Potency [4] was “inactive”, the outcome [5] was “inactive” and the Potency [7] was “inactive”. For the same compound, the Potency [8] was “inactive”, the outcome [9] was “inactive” and the Potency [10] was “inactive”. The Potency [11] was “inactive”, the outcome [12] was “inactive” and the Potency [13] was “inactive”. For the same compound, the Potency [14] was “inactive”, the Potency [15] was “inactive” and the outcome [17] was “inactive”.
For `CC(=O)OC(C(=O)c1ccccc1)c1ccccc1` (stereo not drawn), the outcome [1] was “inactive”, the Potency [3] was “inactive” and the outcome [19] was “inactive”. The Potency [4] was “inactive”, the outcome [5] was “inactive” and the Potency [7] was “inactive”. For the same compound, the Potency [8] was “inactive”, the outcome [9] was “inactive” and the Potency [10] was “inactive”. For the same compound, the Potency [11] was “inactive”, the outcome [12] was “inactive” and the Potency [13] was “inactive”. The Potency [14] was “inactive”, the Potency [15] was “inactive” and the Potency [16] was “inactive”. The outcome [17] was “inactive”.
For `Cc1ncc([N+](=O)[O-])n1CC(O)CCl` (stereo not drawn), the outcome [1] was “inactive”, the Potency [2] was “inactive” and the Potency [3] was “inactive”. The Potency [4] was “inactive”, the Potency [20] was “inactive” and the outcome [5] was “inactive”. The max response [6] was 3.64%, the Potency [7] was “inactive” and the Potency [8] was “inactive”. For the same compound, the Potency [10] was “inactive”, the Potency [11] was “inactive” and the outcome [12] was “inactive”. For the same compound, the Potency [13] was “inactive”, the Potency [14] was “inactive” and the Potency [15] was “inactive”. The Potency [16] was “inactive”, the outcome [17] was “inactive” and the Potency [18] was “inactive”.
In the case of `CCCCCCCCCCCCOC(C)=O`, the outcome [1] was “inactive”, the Potency [3] was “inactive” and the outcome [19] was “inactive”. The Potency [4] was “inactive”, the Potency [20] was “inactive” and the outcome [5] was “inactive”. For the same compound, the Potency [7] was “inactive”, the Potency [8] was “inactive” and the outcome [9] was “inactive”. The Potency [10] was “inactive”, the Potency [11] was “inactive” and the outcome [12] was “inactive”. The Potency [13] was “inactive”, the Potency [14] was “inactive” and the Potency [15] was “inactive”. The outcome [17] was “inactive” and the Potency [18] was “inactive”.
For `CN(C)CCCNCCC#N`, the outcome [1] was “inactive”, the Potency [2] was “inactive” and the Potency [3] was “inactive”. The Potency [4] was “inactive”, the outcome [5] was “inactive” and the max response [6] was 6.65%. For the same compound, the Potency [7] was “inactive”, the Potency [8] was “inactive” and the outcome [9] was “inactive”. The Potency [10] was “inactive”, the Potency [11] was “inactive” and the outcome [12] was “inactive”. The Potency [14] was “inactive”, the Potency [15] was “inactive” and the Potency [16] was “inactive”. The outcome [17] was “inactive” and the Potency [18] was “inactive”.
In the case of `CCCCOC(=O)[C@@H](C)Oc1ccc(Oc2ccc(C(F)(F)F)cn2)cc1`, the outcome [1] was “inactive”, the Potency [3] was “inactive” and the outcome [19] was “inactive”. For the same compound, the Potency [4] was “inactive”, the outcome [5] was “inactive” and the Potency [7] was “inactive”. For the same compound, the Potency [8] was “inactive”, the outcome [9] was “inactive” and the Potency [10] was “inactive”. For the same compound, the Potency [11] was “inactive”, the outcome [12] was “inactive” and the Potency [13] was “inactive”. The Potency [14] was “inactive”, the Potency [15] was “inactive” and the Potency [16] was “inactive”. The outcome [17] was “inactive” and the Potency [18] was 31.1 µM (active).
In the case of `CCCCCCCCCOCC1CO1` (stereo not drawn), the outcome [1] was “inactive”, the Potency [2] was “inactive” and the Potency [3] was “inactive”. For the same compound, the Potency [4] was “inactive”, the Potency [20] was “inactive” and the outcome [5] was “inactive”. The Potency [7] was “inactive”, the Potency [8] was “inactive” and the Potency [10] was “inactive”. The Potency [11] was “inactive”, the Potency [13] was “inactive” and the Potency [14] was “inactive”. The Potency [15] was “inactive”, the Potency [16] was “inactive” and the outcome [17] was “inactive”. The Potency [18] was “inactive”.
`O=C(O)Cc1cccc(-c2cc(CCCCCCc3ccc(O[C@H]4O[C@H](CO)[C@@H](O)[C@H](O)[C@@H]4O)c(-c4cccc(CC(=O)O)c4)c3)ccc2O[C@H]2O[C@H](CO)[C@@H](O)[C@H](O)[C@@H]2O)c1` showed an activity change, negative = cytotoxicity [1] of 2.07% [at 0.29 µM], an activity change, negative = cytotoxic [2] of 4.81% [at 0.29 µM] and a cytotoxicity [3] of 3% [at 0.29 µM]. For the same compound, the cytotoxicity increase [4] was -17.8% [at 0.29 µM], the activity change, negative = cytotoxicity [20] was 3.33% [at 0.29 µM] and the max response [6] was -2.4%. For the same compound, the activity change [7] was -8.86% [at 0.29 µM, hits give high values], the cytotoxicity increase [8] was 15.1% [at 0.29 µM] and the activity change, negative = cytotoxic [9] was -9.69% [at 0.29 µM]. For the same compound, the cytotoxicity [10] was 15.2% [at 0.29 µM], the cytotoxicity increase [11] was 20% [at 0.29 µM] and the activity change, negative = cytotoxicity [12] was 3.85% [at 0.29 µM]. It also gave a cytotoxicity increase [13] of -14.2% [at 0.29 µM], an activity change, negative = cytotoxic [17] of 17.8% [at 0.29 µM] and an activity change, negative = cytotoxicity [18] of -1.38% [at 0.29 µM].
In the case of `CCOC(=O)C(=O)c1csc(NC=O)n1`, the outcome [1] was “inactive”, the Potency [2] was “inactive” and the Potency [3] was “inactive”. For the same compound, the Potency [4] was “inactive”, the Potency [20] was “inactive” and the outcome [5] was “inactive”. For the same compound, the max response [6] was 0.45%, the Potency [7] was “inactive” and the Potency [8] was “inactive”. The outcome [9] was “inactive”, the Potency [10] was “inactive” and the Potency [11] was “inactive”. For the same compound, the Potency [13] was “inactive”, the Potency [14] was “inactive” and the Potency [15] was “inactive”. The Potency [16] was “inactive”, the outcome [17] was “inactive” and the Potency [18] was “inactive”.
With `CCOc1ccc(NC(=O)OC(C)C)cc1OCC` the outcome [1] was “inactive”, the Potency [3] was “inactive” and the outcome [19] was “inactive”. The Potency [4] was “inactive”, the outcome [5] was “inactive” and the Potency [7] was “inactive”. The Potency [8] was “inactive”, the outcome [9] was “inactive” and the Potency [10] was “inactive”. For the same compound, the Potency [11] was “inactive”, the outcome [12] was “inactive” and the Potency [14] was “inactive”. For the same compound, the Potency [15] was “inactive”, the outcome [17] was “inactive” and the Potency [18] was “inactive”.
In the case of `c1ccc(CNc2ncnc3nc[nH]c23)cc1`, the outcome [1] was “inactive”, the Potency [3] was “inactive” and the outcome [19] was “inactive”. For the same compound, the Potency [4] was “inactive”, the outcome [5] was “inactive” and the Potency [7] was “inactive”. The Potency [8] was “inactive”, the outcome [9] was “inactive” and the Potency [10] was “inactive”. For the same compound, the Potency [11] was “inactive”, the outcome [12] was “inactive” and the Potency [13] was “inactive”. The Potency [14] was “inactive”, the Potency [15] was “inactive” and the Potency [16] was “inactive”. The outcome [17] was “inactive”.
